Compounds without any hit were thinned out: in the full panel of roughly 83,000, 20% have a hit.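 Testing used 96-well plates and a 48-hour single-concentration exposure. Example: -40 means 40% of the starting cells died.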 The source made the active and inactive calls. Rule for the calls: active = growth percent below 10; inactive = the rest.
Tests used:
Assay in all cases: NCI-60 one-dose screen, 48 h (100 = growth as untreated, 0 = no growth, -100 = all killed)
Conditions in all cases: 10 µM unless noted
[1] = tested on: DU-145 prostate
[2] = tested on: K-562 leukemia
[3] = tested on: MALME-3M melanoma
[4] = tested on: MDA-MB-231 breast
[5] = tested on: RXF 393 renal
[6] = tested on: SF-268 CNS
[7] = tested on: SF-295 CNS
[8] = tested on: SF-539 CNS
[9] = tested on: UACC-257 melanoma
[10] = tested on: M14 melanoma
[11] = tested on: HCT-15 colon
[12] = tested on: HT29 colon
[13] = tested on: SNB-75 CNS
[14] = tested on: SNB-19 CNS
[15] = tested on: PC-3 prostate
[16] = tested on: SK-MEL-5 melanoma
[17] = tested on: UACC-62 melanoma
[18] = tested on: LOX IMVI melanoma
[19] = tested on: SK-MEL-28 melanoma
[20] = tested on: U251 CNS

Measured: growth

CCN1CCN(Cc2ccc(Cc3ncc(F)c(-c4cc(F)c5nc(C)n(C(C)C)c5c4)n3)nc2)CC1
active: [2] -29.2% | [5] -28.2% | [18] -80.4%
inactive: [1] 60.4% | [3] 65.9% | [4] 53.4% | [6] 54.4% | [7] 64.9% | [8] 59.8% | [9] 52.8% | [10] 45.2% | [11] 32.9% | [12] 13.2% | [13] 21.2% | [14] 47.8% | [15] 38.7% | [16] 34.2% | [17] 69.1% | [19] 64.4%

COc1c(OCCCN2CCOCC2)ccc2c3n(c(=NC(=O)c4cnc(N)nc4)nc12)CCN3
inactive: [1] 21.8% | [2] 21.8% | [4] 17.1% | [6] 24.6% | [10] 10.4% | [11] 14.9% | [14] 10.8% | [20] 10.1% | [15] 12%
active: [3] -21.2% | [5] -40.7% | [7] -15.4% | [8] -51.5% | [9] -13.8% | [12] 3.56% | [16] -48.7% | [17] -48.9% | [18] -41.9% | [19] -7.18%

C#Cc1cccc(Nc2ncnc3cc(OC)c(OCCCCCCC(=O)NO)cc23)c1
inactive: [15] 10.4%
active: [1] 0.81% | [2] 5.48% | [3] 2.19% | [4] -16.8% | [5] -49.5% | [6] -3.98% | [7] -53.6% | [8] -1.18% | [9] -47.3% | [10] 2.66% | [11] 7.16% | [12] -13.4% | [14] 7.79% | [20] -58.1% | [16] -91.4% | [17] -78.3% | [18] -89.3% | [19] -29.5%

CN1CCC(CNc2ccc3ncc(-c4cccc(OC(F)(F)F)c4)n3n2)CC1
inactive: [1] 22.5%
active: [2] -47.3% | [3] -90.2% | [4] -80.3% | [5] -70.7% | [6] -33.1% | [7] -71.2% | [8] -91.4% | [9] -87.4% | [10] -73.3% | [11] -35.2% | [12] -46.1% | [14] -48.6% | [20] -89.2% | [15] -20.6% | [16] -99.1% | [17] -95% | [18] -83.5% | [19] -86.4%

CCc1nc(C(N)=O)c(Nc2ccc(N3CCC(N4CCN(C)CC4)CC3)c(OC)c2)nc1NC1CCOCC1
active: [5] -92.9% | [8] -78.3% | [12] -23.9% | [18] -84.9%
inactive: [1] 45.1% | [2] 16.1% | [3] 52.4% | [4] 20.3% | [6] 38.3% | [7] 12.8% | [9] 40.5% | [10] 15.2% | [11] 25% | [14] 29.8% | [20] 32% | [15] 36.3% | [16] 66.4% | [17] 25.3% | [19] 24%

CC(C)c1cc(CNc2nc(Nc3cc(C4CC4)[nH]n3)cc(N3CCN(C)CC3)n2)on1
inactive: [14] 13.4%
active: [1] -15.7% | [2] 5.67% | [3] -42.9% | [4] 6.11% | [5] -54.1% | [6] -3.51% | [7] 6.84% | [8] -61.8% | [9] -14.3% | [10] -37.5% | [11] 6.83% | [12] 0.12% | [13] -64.2% | [15] 4.54% | [16] -24.2% | [17] -63.5% | [18] -58.4% | [19] -13.9%

O=C(NOC[C@H](O)CO)c1ccc(F)c(F)c1Nc1ccc(I)cc1F
active: [3] -11.7% | [5] 2.18% | [9] -26.8% | [10] 3.66% | [12] 7.15% | [17] -10.7% | [19] -2.06%
inactive: [1] 58.7% | [2] 29.2% | [4] 20.9% | [6] 60.1% | [7] 75% | [8] 64.2% | [11] 53% | [14] 49.1% | [20] 38.6% | [15] 92.8% | [16] 42.5% | [18] 23.1%

NC1(c2ccc(-c3nc4ccn5c(=O)[nH]nc5c4cc3-c3ccccc3)cc2)CCC1
active: [2] -16.8% | [3] -70.8% | [5] -21.7% | [7] -65.5% | [8] -80.9% | [9] -67.6% | [10] -66.5% | [12] -7.85% | [20] -3.88% | [16] -85.7% | [18] -57.6% | [19] -66.7%
inactive: [1] 60.9% | [4] 37.4% | [6] 52.3% | [11] 15.2% | [14] 18.1% | [15] 21.3% | [17] 47.5%

— PubChem BioAssay (NCI)
